Test results reported in PubChem BioAssay (EPA / NIEHS).
Records with an inconclusive call do not appear. Active and inactive are the calls of the source. How the source made its calls, unless noted: active means hit-call score of the fitted dose curve at least 0.9, where 1 is the maximum; inactive means score below 0.9.

Key:
[1] = target: Paired box protein Pax-6 (Homo sapiens) (UniProt P26367); test: ATG_Pax6_CIS: Attagene CIS-FACTORIAL HepG2 Assay for human Paired Box 6 (PAX6) (AID 2282956); conditions: HepG2 CIS-FACTORIAL PAX6 reporter transcription, RNA readout; actives raise or lower the signal
In short: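 Fluorescent RT-PCR products separated by capillary electrophoresis report PAX6-linked promoter mRNA in HepG2 cells 24 h post-dose. Curves fitted bidirectionally, DMSO as negative control.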

[2] = ATG_PXRE_CIS: Attagene CIS-FACTORIAL HepG2 Assay for human Pregnane X Receptor Element (PXRE) (AID 2282957); conditions: HepG2 Attagene CIS-FACTORIAL PXRE reporter, mRNA; actives raise or lower the signal
In short: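 Bidirectional activity, baselined to DMSO, derived from reporter mRNA fluorescence (RT-PCR plus capillary electrophoresis) in HepG2 cells bearing cis-promoter reporter units, 24 h exposure.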

[3] = ATG_RORE_CIS: Attagene CIS-FACTORIAL HepG2 Assay for human RAR-related Orphan Receptor Element (RORE) (AID 2282959); conditions: HepG2 Attagene cis-factorial RORE reporter, mRNA; actives raise or lower the signal
In short: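 Readout: fluorescent reporter mRNA by RT-PCR plus capillary electrophoresis, 24 h after dosing transfected HepG2 cells. Endogenous transcription factor activity on a cis promoter element is measured. Gain or loss of signal fitted against DMSO.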

[4] = ATG_Sox_CIS: Attagene CIS-FACTORIAL HepG2 Assay for human SRY-box transcription factor (SOX) (AID 2282960); conditions: HepG2 Attagene cis-factorial SOX reporter, mRNA; actives raise or lower the signal
In short: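 Read-out: fluorescent RT-PCR products of SOX1-linked reporter transcripts resolved by capillary electrophoresis, fitted bidirectionally against DMSO. Transiently transfected HepG2 cells, 24 h after chemical exposure, endogenous transcription factor activity.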

[5] = target: Transcription factor Sp1 (Homo sapiens) (UniProt P08047); test: ATG_Sp1_CIS: Attagene CIS-FACTORIAL HepG2 Assay for human Specificity Protein 1 (Sp1) (AID 2282961); conditions: HepG2 Sp1 cis-reporter transcription, actives raise or lower the signal
In short: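 Read-out: fluorescence of 6-FAM-labeled, HpaI-digested RT-PCR products separated by capillary electrophoresis. HepG2 cells carried transfected cis-element reporter units and were exposed to chemicals for 24 h; gain or loss of signal fitted relative to DMSO.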

[6] = ATG_SREBP_CIS: Attagene CIS-FACTORIAL HepG2 Assay for human Sterol Regulatory Element Binding (SREBP) (AID 2282962); conditions: HepG2 Attagene cis-factorial SREBP reporter, mRNA; actives raise or lower the signal
In short: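 Endogenous factor activity is measured in HepG2 through multiplexed reporter units under cis-element control. Following a 24 h incubation, reporter transcripts are reverse-transcribed, PCR-amplified and sized by capillary electrophoresis; activity is fitted in both directions relative to DMSO.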

[7] = target: Signal transducer and activator of transcription 3 (Homo sapiens) (UniProt P40763); test: ATG_STAT3_CIS: Attagene CIS-FACTORIAL HepG2 Assay for human Signal Transducer and Activator of Transcription 3 (STAT3) (AID 2282963); conditions: HepG2, Attagene cis-factorial STAT3 reporter transcription; actives raise or lower the signal
In short: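 Fluorescence intensity of 6-FAM-labelled reporter fragments, separated by capillary electrophoresis after RT-PCR, gave the signal. Cells were HepG2 transfected with cis-element reporter units and treated 24 h; fitting was bidirectional relative to DMSO.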

[8] = ATG_TA_CIS: Attagene CIS-FACTORIAL HepG2 Assay for human TA Basal Promoter (AID 2282964); conditions: HepG2 Attagene CIS-factorial TA basal promoter reporter; actives raise or lower the signal
In short: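 Read-out: fluorescent reporter-transcript fragments resolved by capillary electrophoresis after RT-PCR and HpaI digestion. Source: HepG2 cells carrying transiently transfected multi-reporter cis constructs, treated 24 h. Endpoint fitted bidirectionally relative to DMSO.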

[9] = ATG_TCF_b_cat_CIS: Attagene CIS-FACTORIAL HepG2 Assay for human T-Cell-Factor with beta-catenin (TCF/b-cat) (AID 2282965); conditions: HepG2 TCF/beta-catenin cis-reporter transcription, actives raise or lower the signal
In short: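 HepG2 cells transiently transfected with cis-promoter-driven multiplexed reporter units; reporter mRNA measured 24 h after dosing by RT-PCR, FAM labelling, HpaI digestion and capillary electrophoresis. Bidirectional fitting relative to DMSO baseline.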

[10] = ATG_TAL_CIS: Attagene CIS-FACTORIAL HepG2 Assay for human TAL Basal Promoter (AID 2282966); conditions: HepG2 Attagene cis-factorial TAL promoter reporter; actives raise or lower the signal;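 further: background control endpoint measuring basal TAL promoter reporter mRNA not a specific factor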
In short: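 Human hepatoma HepG2 cells, transfected with promoter-regulated reporter units, were treated 24 h. Reporter transcript levels, measured through RT-PCR and capillary electrophoresis, were fitted for gain or loss relative to DMSO.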

[11] = ATG_TGFb_CIS: Attagene CIS-FACTORIAL HepG2 Assay for human Transforming Growth Factor (TGF) (AID 2282967); conditions: HepG2 Attagene CIS TGFb reporter, mRNA transcription; actives raise or lower the signal
In short: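 Transient MRTU transfection of HepG2 (FuGene 6). Dose 24 h. TriZol RNA, oligo(dT) RT, PCR, 6-FAM primer extension, HpaI cut, CE. Bidirectional fit, DMSO = baseline.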

[12] = ATG_VDRE_CIS: Attagene CIS-FACTORIAL HepG2 Assay for human Vitamin D Receptor Element (VDRE) (AID 2282968); conditions: HepG2 VDRE cis-reporter transcription, actives raise or lower the signal
In short: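 Compounds were applied for 24 h to HepG2 cells transfected with promoter-regulated reporter units. Total RNA was reverse-transcribed, and reporter amplicons were fluorescently labelled and sized by capillary electrophoresis.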

[13] = target: X-box-binding protein 1 (Homo sapiens) (UniProt P17861); test: ATG_Xbp1_CIS: Attagene CIS-FACTORIAL HepG2 Assay for human X-box Binding Protein 1 (XBP1) (AID 2282972); conditions: HepG2 XBP1 cis-element reporter, Attagene multiplex; actives raise or lower the signal
In short: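 Multiplexed cis-reporter readout in transfected HepG2 liver cells. Exposure lasted 24 hours. Activity in either direction was fitted against DMSO as negative control and baseline.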

[14] = ATG_M_19_TRANS: Attagene TRANS-FACTORIAL HepG2 Assay for M19 Transcription Factor (Internal Marker) (AID 2282974; active means hit-call score of the fitted dose curve at least 0.9, where 1 is the maximum); conditions: HepG2 Attagene TRANS-FACTORIAL M19 internal marker reporter
In short: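 24 h chemical exposure of transiently transfected HepG2 (MRTU library). RNA → oligo(dT) RT → PCR → 6-FAM labelling → HpaI cut → CE fluorescence. Positive-direction fit vs DMSO baseline; background internal-marker readout.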

[15] = ATG_GAL4_TRANS: Attagene TRANS-FACTORIAL HepG2 Assay for GAL4 (Internal Marker) (AID 2282976; active means hit-call score of the fitted dose curve at least 0.9, where 1 is the maximum); conditions: HepG2 Attagene TRANS GAL4 internal marker reporter
In short: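 Liver HepG2 line bearing multiplexed GAL4-UAS reporter constructs; 24 h chemical treatment. Transcripts were quantified as fluorescent fragments on capillary electrophoresis after RT-PCR and HpaI cut, with activity fitted upward from DMSO.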

[16] = ATG_PPRE_CIS: Attagene CIS-FACTORIAL HepG2 Assay for human Peroxisome Proliferator-activated Response Element (PPRE) (AID 2282958); conditions: HepG2 PPRE cis-element reporter, Attagene transcription factor profiling; actives raise or lower the signal
In short: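 Read-out: fluorescent reporter mRNA fragments resolved by capillary electrophoresis after RT-PCR. HepG2 cells carried transiently transfected PPRE-driven cis reporter constructs and were dosed for 24 h; gain or loss of signal fitted relative to DMSO.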

Measured: AC50

Transcription factor Sp1 (Homo sapiens), sequence (P08047 whole entry, looked up): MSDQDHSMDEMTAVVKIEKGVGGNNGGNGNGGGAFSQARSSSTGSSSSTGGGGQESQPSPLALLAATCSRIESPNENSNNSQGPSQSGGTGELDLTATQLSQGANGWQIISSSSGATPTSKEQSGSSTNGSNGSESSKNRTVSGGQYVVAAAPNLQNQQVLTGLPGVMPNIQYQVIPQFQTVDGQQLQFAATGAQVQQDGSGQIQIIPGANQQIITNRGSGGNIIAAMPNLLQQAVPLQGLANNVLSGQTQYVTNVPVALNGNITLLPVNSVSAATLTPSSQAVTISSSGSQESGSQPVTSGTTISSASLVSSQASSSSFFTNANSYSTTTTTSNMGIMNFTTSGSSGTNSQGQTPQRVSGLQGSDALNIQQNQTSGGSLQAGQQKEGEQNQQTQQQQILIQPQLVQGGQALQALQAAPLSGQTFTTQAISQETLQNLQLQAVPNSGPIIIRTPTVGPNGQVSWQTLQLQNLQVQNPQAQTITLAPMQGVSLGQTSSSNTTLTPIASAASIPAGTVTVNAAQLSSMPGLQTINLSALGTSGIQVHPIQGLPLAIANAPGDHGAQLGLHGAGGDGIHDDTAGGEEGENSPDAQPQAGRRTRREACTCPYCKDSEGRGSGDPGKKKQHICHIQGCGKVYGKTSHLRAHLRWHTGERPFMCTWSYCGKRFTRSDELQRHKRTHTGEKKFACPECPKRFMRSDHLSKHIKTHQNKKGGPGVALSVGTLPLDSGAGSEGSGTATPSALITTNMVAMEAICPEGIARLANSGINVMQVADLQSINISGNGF
X-box-binding protein 1 (Homo sapiens), sequence (P17861 whole entry, looked up): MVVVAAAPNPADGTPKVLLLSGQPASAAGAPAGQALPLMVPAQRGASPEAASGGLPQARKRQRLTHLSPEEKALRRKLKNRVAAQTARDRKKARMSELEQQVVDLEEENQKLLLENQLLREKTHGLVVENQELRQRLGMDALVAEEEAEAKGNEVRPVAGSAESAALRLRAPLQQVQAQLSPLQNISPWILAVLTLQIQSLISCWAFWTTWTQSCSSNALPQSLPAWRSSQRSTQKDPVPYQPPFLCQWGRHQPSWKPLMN
Paired box protein Pax-6 (Homo sapiens), sequence (P26367 whole entry, looked up): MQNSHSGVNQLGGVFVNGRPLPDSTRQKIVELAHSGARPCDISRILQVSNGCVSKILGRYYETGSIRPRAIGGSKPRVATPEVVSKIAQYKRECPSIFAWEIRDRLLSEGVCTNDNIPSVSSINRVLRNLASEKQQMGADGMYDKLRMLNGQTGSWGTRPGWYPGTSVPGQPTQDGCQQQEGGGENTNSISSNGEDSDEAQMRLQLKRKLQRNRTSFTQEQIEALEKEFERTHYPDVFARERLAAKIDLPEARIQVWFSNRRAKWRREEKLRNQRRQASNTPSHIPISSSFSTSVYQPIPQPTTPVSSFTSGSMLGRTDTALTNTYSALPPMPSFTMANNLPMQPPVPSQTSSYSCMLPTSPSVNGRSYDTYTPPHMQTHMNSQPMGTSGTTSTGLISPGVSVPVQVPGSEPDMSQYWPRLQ
Signal transducer and activator of transcription 3 (Homo sapiens), sequence (P40763 whole entry, looked up, the tested form may be a part): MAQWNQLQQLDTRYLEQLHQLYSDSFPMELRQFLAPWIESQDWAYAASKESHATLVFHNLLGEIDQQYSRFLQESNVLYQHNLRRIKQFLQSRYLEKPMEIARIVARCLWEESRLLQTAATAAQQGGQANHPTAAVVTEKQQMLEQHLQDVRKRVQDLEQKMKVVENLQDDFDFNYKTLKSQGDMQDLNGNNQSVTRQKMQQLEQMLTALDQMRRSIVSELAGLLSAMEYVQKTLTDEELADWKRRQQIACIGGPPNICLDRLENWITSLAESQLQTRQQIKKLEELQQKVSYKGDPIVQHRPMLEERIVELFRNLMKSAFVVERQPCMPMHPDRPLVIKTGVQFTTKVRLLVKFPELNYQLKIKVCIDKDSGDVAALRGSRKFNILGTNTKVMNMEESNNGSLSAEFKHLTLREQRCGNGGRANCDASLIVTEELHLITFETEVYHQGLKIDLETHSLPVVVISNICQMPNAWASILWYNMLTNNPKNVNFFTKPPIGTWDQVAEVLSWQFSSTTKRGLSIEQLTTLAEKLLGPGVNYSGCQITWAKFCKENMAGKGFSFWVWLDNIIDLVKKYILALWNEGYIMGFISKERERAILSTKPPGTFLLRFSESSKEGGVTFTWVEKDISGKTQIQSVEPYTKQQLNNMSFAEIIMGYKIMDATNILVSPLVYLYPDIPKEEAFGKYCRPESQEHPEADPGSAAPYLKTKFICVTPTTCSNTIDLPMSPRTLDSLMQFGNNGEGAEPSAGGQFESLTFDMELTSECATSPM

CCC(=O)OCCOc1ccccc1
not listed: [16]
inactive: all other assays above

CC=Cc1ccc(OC)c(OC)c1
active: [2] 19500 nM
not listed: [13] | [15] | [16]
inactive: all other assays above

CC(=O)CC(=O)Nc1ccc(C)cc1C
not listed: [12] | [16]
inactive: all other assays above

COc1ccc(N)c([N+](=O)[O-])c1
not listed: [16]
inactive: all other assays above

C[C@H]1O[C@@H](O[C@H]2[C@@H](O)C[C@H](O[C@H]3[C@@H](O)C[C@H](O[C@H]4CC[C@@]5(C)[C@H](CC[C@@H]6[C@@H]5C[C@@H](O)[C@]5(C)[C@@H](C7=CC(=O)OC7)CC[C@]65O)C4)O[C@@H]3C)O[C@@H]2C)C[C@H](O)[C@@H]1O
inactive: [16] | [4] | [8] | [11] | [14]
active: [1] 81.1 nM | [2] 271 nM | [6] 82.2 nM | [7] 3540 nM | [9] 1030 nM | [12] 226 nM | [13] 141 nM

C=C(C)[C@H]1CC=C(C)C(=O)C1
active: [2] 27900 nM
not listed: [9] | [13] | [14] | [15] | [16]
inactive: all other assays above

CCOc1ccc(NC(=O)CC(C)O)cc1 (configuration not stated)
active: [11] 97.5 nM
not listed: [12] | [15] | [16]
inactive: all other assays above

NCc1ccco1
not listed: [13] | [16]
inactive: all other assays above

C=C(C)C(=O)OCCOCCOCCOCCOC(=O)C(=C)C
active: [2] 35300 nM
not listed: [16]
inactive: all other assays above
